Experimental data reported in PubChem BioAssay (NCATS).
Values without a mark were called inactive. Results filed as inconclusive are left out. The source made the active and inactive calls. Unless noted, calls come from the whole dose curve; as a rule, active = well fitted curve in the direction sought with a large enough effect; inconclusive = small, poorly fitted or top-dose-only effect, or another doubt; inactive = no such curve, though single readings can be large; an effect the other way counts as inactive or inconclusive.

How the values were obtained:
[1] = qHTS to identify inhibitors of the type 1 interferon - major histocompatibility complex class I in skeletal muscle: primary screen against the NCATS LOPAC collection (AID 1347405)
Procedure, shortened: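 Cells: C25cl48 human myoblasts, HiBiT-tagged HLA-B*08:01, stimulated with IFN-beta 4.0 ng/ml. Compounds are titrated 1:4.3 over 7 points from 46 uM final and incubated 24 hrs; endogenous MHC class I is quantified by HiBiT lytic luminescence.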

[2] = qHTS for inhibitors of adenylyl cyclases using a fission yeast platform: a pilot screen against the NCATS LOPAC library (AID 1347410)
Procedure, shortened: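 S. pombe CHP2027 (AC9-GNAS-PDE4D2) carrying PKA-repressed fbp1-GFP, incubated 18 h at 30C in EMM with LOPAC compounds at up to 57 uM. GFP gain-of-signal read by laser scanning cytometry; DMSO negative control.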

[3] = qHTS for Antimalaria activity screened against the NCATS CANVASS Library (AID 1347380)
Procedure, shortened: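 Growth inhibition of asexual erythrocytic P. falciparum Dd2 was quantified by SYBR Green DNA staining. Cultures grew 72 h with compound (11-point series) in hypoxic gas at 37C; lysis and staining lasted 18 h.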

[4] = Inflammasome Signaling qHTS Counterscreen: IL-1-beta AlphaLISA counterscreen against the NCATS CANVASS Library (AID 1347381)
Procedure, shortened: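 To flag interference with the AlphaLISA read-out, a known amount of purified IL-1-beta (4 pg) replaced cell supernatant. Detection used anti-IL-1-beta acceptor beads, biotinylated antibody and streptavidin donor beads at room temperature.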

[5] = Cytotoxicity qHTS for assessment of Hepg2 cells membrane integrity screened against the NCATS CANVASS Library (AID 1347387)
Procedure, shortened: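 Fluorescence proportional to lysed-cell number, from LDH leaking out of HepG2 cells exposed 5 hr at 37C to 0.59 nM - 46 uM compound (11-point qHTS), is measured after 10 min with CytoTox-ONE.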

[6] = qHTS for Activators of p53 Stress Response Pathway screened against the NCATS CANVASS Library (AID 1347388)
Procedure, shortened: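 p53RE-bla HCT-116 cells (4000/well) were pre-incubated for 5 h, then treated with compound (11 points) for 16 h at 37C. After 2 h with CCF4, the 460/530 nm ratio gave reporter activation; CellTiter-Glo measured viability.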

[7] = qHTS assay for small molecule disruptors of mitochondrial membrane potential screened against the NCATS CANVASS Library (AID 1347389)
Procedure, shortened: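 Compounds tested in 11-point qHTS series on HepG2 cells for 1 hr; membrane-potential dye added for 30 min at 37C. Lower red-to-green ratio indicates loss of potential.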

[8] = Secretion counterscreen for inhibitors of the SERCaMP assay screened against the NCATS CANVASS Library (AID 1347390)
Procedure, shortened: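 SH-SY5Y cells with constitutively secreted GLuc reporter, 1000 cells/well, treated 20 h at 37C with compounds at 0.001 - 77 uM final; secreted luciferase read as luminescence after coelenterazine; Brefeldin A as positive control.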

[9] = qHTS for activators of Nrf2/ARE signaling pathway screened against the NCATS CANVASS Library (AID 1347391)
Procedure, shortened: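 Cells carrying an ARE-driven beta-lactamase reporter (HepG2 background) are dosed for 16 h, then stained with CCF4. Cell viability in the same wells is measured by CellTiter-Glo luminescence.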

[10] = qHTS for activators of dead-cell proteases activity screened against the NCATS CANVASS Library (AID 1347392)
Procedure, shortened: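 HepG2 cells, 2000/well, attached 18 h at 37C, then exposed to compounds (11-point qHTS) for 5 h. Dead-cell protease release read as luminescence from cell-impermeant AAF-aminoluciferin substrate after 15 min at room temperature.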

[11] = qHTS for inhibitors of ER calcium dysfunction: SERCaMP assay screened against the NCATS CANVASS Library (AID 1347393)
Procedure, shortened: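 SH-SY5Y GLuc-SERCaMP, 1000 cells/well, 4 h attach; cpd 16 h, 37C/5% CO2; thapsigargin (added as 6x 600 nM) 4 h; coelenterazine; luminescence. Reduced reporter release = ER Ca stabilization.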

[12] = Vero-766 cells viability qHTS against the NCATS CANVASS Library: Counterscreen for Zika virus inhibition assay (AID 1347394)
Procedure, shortened: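 Vero 766 cells (1000/well), without Zika virus, were exposed to compounds for 72 h at 37C. Viability was measured by CellTiter Glo luminescence. Media-only wells served as 100% inhibition.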

[13] = qHTS for inhibitors of Wild type Zika virus screened against the NCATS CANVASS Library (AID 1347396)
Procedure, shortened: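 Protection against wild-type Zika cytopathic effect is measured in African green monkey Vero 766 cells exposed to an 11-point compound series. Surviving cells are quantified by CellTiter Glo luminescence after 72 h.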

[14] = Viability qHTS for inhibitors of the SERCaMP assay screened against the NCATS CANVASS Library (AID 1347400)
Procedure, shortened: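 Cytotoxicity counter-screen: ATP content (CellTiter-Glo luminescence) of SH-SY5Y-GLuc SERCaMP MJH297 cells after 48 h at 37C with compounds in an 11-point qHTS series.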

[15] = Redox Reaction Profiling qHTS: Assay Interference Panel against the NCATS CANVASS Library (AID 1347401)
Procedure, shortened: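 Compounds in 11-point series incubated with 5 uM resazurin and 200 uM DTT in 50 mM HEPES pH 7.3, 50 mM NaCl. Resorufin fluorescence (Ex 525/Em 598) read before and after 15 min in the dark.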

[16] = qHTS for inhibitors of Rabies Virus screened against the NCATS CANVASS Library (AID 1347402; calls by dose curve)
[17] = qHTS to identify inhibitors of the type 1 interferon - major histocompatibility complex class I in skeletal muscle: primary screen against the NCATS Pharmaceutical Collection (AID 1347407)
Procedure, shortened: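 Immortalized human myoblasts (C25cl48) with HiBiT knocked into endogenous HLA-B*08:01 were stimulated with 4.0 ng/ml IFN-beta and treated with compounds ([…] top 46 uM) for 24 hrs at 37 C. HiBiT lytic luminescence read.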

[18] = biological target: Protein phosphatase 1D (Homo sapiens) (UniProt O15297); test: RapidFire Mass Spectrometry qHTS Assay for Modulators of WT P53-Induced Phosphatase 1 (WIP1) (AID 1347424)
Protein phosphatase 1D (Homo sapiens), sequence (O15297 whole entry, looked up): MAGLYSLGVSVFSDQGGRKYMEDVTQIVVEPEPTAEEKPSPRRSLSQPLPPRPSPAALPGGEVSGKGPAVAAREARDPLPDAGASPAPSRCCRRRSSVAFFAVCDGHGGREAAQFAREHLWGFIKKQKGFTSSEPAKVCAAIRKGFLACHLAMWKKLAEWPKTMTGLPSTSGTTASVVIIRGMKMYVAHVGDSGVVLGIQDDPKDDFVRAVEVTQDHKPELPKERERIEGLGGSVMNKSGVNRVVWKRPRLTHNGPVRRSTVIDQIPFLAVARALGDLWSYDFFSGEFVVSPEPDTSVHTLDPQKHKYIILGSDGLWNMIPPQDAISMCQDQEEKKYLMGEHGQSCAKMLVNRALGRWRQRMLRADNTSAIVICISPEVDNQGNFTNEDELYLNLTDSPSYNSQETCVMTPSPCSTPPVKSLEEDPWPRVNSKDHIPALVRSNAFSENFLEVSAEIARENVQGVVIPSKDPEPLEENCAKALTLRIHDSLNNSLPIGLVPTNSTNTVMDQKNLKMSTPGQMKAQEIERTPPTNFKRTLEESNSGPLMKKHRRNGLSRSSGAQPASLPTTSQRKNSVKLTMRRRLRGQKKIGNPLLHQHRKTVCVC
Procedure, shortened: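 10 nM WIP1 preincubated with compounds 1 hr at room temperature in pH 7.5 Tris buffer with 30 mM MgCl2, 1 mM TCEP; 2 uM VEPPL-pS-QETFS phosphopeptide for 5 min, formic acid quench; dephosphorylated product quantified by RapidFire MS against labelled standard.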

[19] = biological target: Protein phosphatase 1D (Homo sapiens) (UniProt O15297); test: Rhodamine-PBP qHTS Assay for Modulators of WT P53-Induced Phosphatase 1 (WIP1) (AID 1347425)
Procedure, shortened: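 5 nM WIP1 + 10 uM Rh-PBP, 50 mM Tris pH 7.5, 30 mM MgCl2, 1 mM TCEP, 0.1 mM EGTA, BSA; cpds pinned, 1 hr RT; + 10 uM phosphopeptide; fluorescence 1-min reads x 11 min; delta = f1 - f0.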

CCCN1CCC[C@H](c2cccc(O)c2)C1
Potency [1]: inactive | outcome [2]: inactive

NCCc1c[nH]c2ccc(O)cc12
outcome [3]: inactive | outcome [4]: inactive | outcome [5]: inactive | outcome [6]: inactive | outcome [7]: inactive | outcome [8]: inactive | outcome [9]: inactive | outcome [10]: inactive | outcome [11]: inactive | outcome [12]: inactive | outcome [13]: inactive | outcome [14]: inactive | outcome [15]: inactive | outcome [16]: inactive | Potency [1]: inactive | outcome [2]: inactive

Cn1cnc(CCN)c1
Potency [1]: inactive | outcome [2]: inactive

NC1CC1c1ccccc1 (stereo not drawn)
Potency [1]: inactive | outcome [2]: inactive

NC1CCc2cc(O)c(O)cc2C1 (stereo not drawn)
Potency [1]: inactive | outcome [2]: inactive

C[C@@H]1O[C@H](C[N+](C)(C)C)C[C@H]1O
Potency [1]: inactive | outcome [2]: inactive

O=C(Cc1ccc(Cl)c(Cl)c1)N1CCCCC1CN1CCCC1 (stereo not drawn)
Potency [1]: inactive | outcome [2]: inactive

O=C(O)CC[N+](=O)[O-]
Potency [1]: inactive | outcome [2]: inactive

CC(Cc1ccc(O)cc1)NCC(O)c1cc(O)cc(O)c1 (stereo not drawn)
Potency [1]: inactive | outcome [17]: inactive | outcome [2]: inactive | Potency [18]: inactive | outcome [19]: inactive

NC(=NCCC[C@H](N)C(=O)O)N[N+](=O)[O-]
Potency [1]: inactive | outcome [2]: inactive

CS(=N)(=O)CC[C@H](N)C(=O)O (stereo partly drawn)
Potency [1]: inactive | outcome [2]: inactive

C[N+]1(C)C2CCC1CC(OC(=O)C(CO)c1ccccc1)C2 (stereo not drawn)
Potency [1]: inactive | outcome [2]: inactive

CC(=O)[C@H]1CCC2C3CC[C@H]4C[C@H](O)CC[C@]4(C)C3CC[C@@]21C (stereo partly drawn)
Potency [1]: inactive | outcome [2]: inactive

CCCN(CCC)[C@@H]1CCc2ccc(O)cc2C1
Potency [1]: inactive | outcome [2]: inactive

C[C@]12N[C@H](Cc3ccccc31)c1ccccc12
Potency [1]: inactive | outcome [2]: inactive

CN1C2CCC1CC(OC(=O)c1cc(Cl)cc(Cl)c1)C2 (stereo not drawn)
Potency [1]: inactive | outcome [2]: inactive

S=C(NC1CCCCC1)N1CCC(c2cnc[nH]2)CC1
Potency [1]: inactive | outcome [2]: inactive

CCCN(CCC)C1CCc2ccc(O)cc2C1 (stereo not drawn)
Potency [1]: inactive | outcome [2]: inactive

c1ccc2sc(C3(N4CCCCC4)CCCCC3)cc2c1
Potency [1]: inactive | outcome [2]: inactive

C[C@@H](N)Cc1cnc[nH]1
Potency [1]: inactive | outcome [2]: inactive

C=CCN1CC[C@]23CCCCC2[C@H]1Cc1ccc(O)cc13 (stereo partly drawn)
Potency [1]: inactive | outcome [2]: inactive

O=C1CCCN1CC#CCN1CCCC1
Potency [1]: inactive | outcome [2]: inactive

NC(CCP(=O)(O)O)C(=O)O (stereo not drawn)
Potency [1]: inactive | outcome [2]: inactive

COc1cc(C(O)CN)ccc1O (stereo not drawn)
Potency [1]: inactive | outcome [2]: inactive

Oc1ccc2c3c1O[C@H]1c4[nH]c5c(c4C[C@@]4(O)[C@@H](C2)N(CC2CC2)CC[C@]314)C[C@@]1(O)[C@H]2Cc3ccc(O)c4c3[C@@]1(CCN2CC1CC1)[C@H]5O4
Potency [1]: inactive | outcome [2]: inactive

O=C(O)[C@@H]1CCN1
Potency [1]: inactive | outcome [2]: inactive

C#CCOC(=O)C1=CCCN(C)C1
Potency [1]: inactive | outcome [2]: inactive

CCCCc1ccc(C(=O)O)nc1
Potency [1]: inactive | outcome [2]: inactive

CNCCc1ccc(O)c(O)c1
Potency [1]: inactive | outcome [2]: inactive

NCCc1c[nH]c2ccccc12
outcome [3]: inactive | outcome [4]: inactive | outcome [5]: inactive | outcome [6]: inactive | outcome [7]: inactive | outcome [8]: inactive | outcome [9]: inactive | outcome [10]: inactive | outcome [11]: inactive | outcome [12]: inactive | outcome [13]: inactive | outcome [14]: inactive | outcome [15]: inactive | outcome [16]: inactive | Potency [1]: inactive | outcome [2]: inactive

CC(=O)NCCc1c[nH]c2ccccc12
Potency [1]: inactive | outcome [2]: inactive

CC1=NN=C(c2ccc(N)cc2)c2cc3c(cc2C1)OCO3
Potency [1]: inactive | outcome [2]: inactive

C[N+](C)(C)CC(=O)O
Potency [1]: inactive | outcome [2]: inactive

CNCCc1c[nH]c2ccc(O)cc12
Potency [1]: inactive | outcome [2]: inactive

NCc1cc(=O)[nH]o1
Potency [1]: inactive | outcome [2]: inactive

c1ccc(C2(c3ccccc3)CC2C2=NCCN2)cc1 (stereo not drawn)
Potency [1]: inactive

CC(C)NC(C)Cc1ccc(I)cc1 (stereo not drawn)
Potency [1]: inactive | outcome [2]: inactive

CC[N+]1(CCOC(=O)C(O)(c2ccccc2)c2ccccc2)CCCCC1
outcome [17]: inactive | Potency [18]: inactive | outcome [19]: inactive

COC(C)(C)CCCC(C)C/C=C/C(C)=C/C(=O)OC(C)C (stereo not drawn)
outcome [17]: inactive | Potency [18]: inactive | outcome [19]: inactive

CCCCCCCCc1ccc(O)cc1
outcome [17]: inactive | Potency [18]: inactive

Nc1ccc(Sc2ccc(N)cc2)cc1
outcome [17]: inactive | Potency [18]: inactive

CS(=O)(=O)c1ccc(C(=O)C2C(=O)CCCC2=O)c([N+](=O)[O-])c1
outcome [17]: inactive

CCO/N=C(\CC)C1=C(O)CC(c2c(C)cc(C)cc2C)CC1=O (stereo not drawn)
outcome [17]: inactive | Potency [18]: inactive | outcome [19]: inactive

NC(CP(=O)(O)O)C(=O)O (stereo not drawn)
Potency [1]: inactive | outcome [2]: inactive

O=S(=O)(O)C(F)(F)C(F)(F)C(F)(F)C(F)(F)F
outcome [17]: inactive | Potency [18]: inactive | outcome [19]: inactive

O=C(O)C(Cl)Cl
outcome [17]: inactive | Potency [18]: inactive | outcome [19]: inactive

O=[N+]([O-])c1c2ccccc2cc2ccccc12
outcome [17]: inactive | Potency [18]: inactive
